We go through 20 compounds from PubChem BioAssay (Tox21).

A short description of experiment [1]: A CellTox Green Cytotoxicity Assay to monitor cytotoxicity in HEK293 cells - 32 hour (AID 1224881). Further: nearly all actives have a fitted effect of over 40% in size. Further: potency means the concentration at half of the fitted maximal effect. An outline of the steps: (§1)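 Real-time, in one plate: 600 HEK293 cells/well with dead-cell DNA dye, pinned compound after 5 h, 37 C incubation over 40 h; viable cells give no appreciable fluorescence.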
Experiment [2] can be described thus: A CellTox Green Cytotoxicity Assay to monitor cytotoxicity in HepG2 cells - 32 hour (AID 1224883). Further: nearly all actives have a fitted effect of over 50% in size. Further: potency means the concentration at half of the fitted maximal effect. An outline of the steps: (§2)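 Cytotoxicity was tracked as dead-cell DNA fluorescence in HepG2 cells treated with test compounds at 37 C; each time-point value comes from one kinetic series spanning 0, 8, 16, 24, 32 and 40 h.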
The nature of experiment [3]: A CellTox Green Cytotoxicity Assay to monitor cytotoxicity in HEK293 cells - 8 hour (AID 1224884). Further: nearly all actives have a fitted effect of over 35% in size. Further: potency means the concentration at half of the fitted maximal effect. An outline of the steps:
as §1

The nature of experiment [4]: qHTS RealTime-Glo MT Cell Viability Assay in HepG2 cells - 16 hour (AID 1224885). Further: nearly all actives have a fitted effect of over 50% in size. The gist of the method:
(§3)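 HepG2 cells (600/well) were dispensed with RealTime-Glo reagents, incubated 5 h at 37 °C, then treated with compounds in DMSO for up to 40 h. Nonlytic NanoLuc luminescence reflecting viable cells was read at each stated time point.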

Experiment [5] can be described thus: qHTS RealTime-Glo MT Cell Viability Assay in HEK293 cells - 24 hour (AID 1224886). Further: nearly all actives have a fitted effect of over 50% in size. Further: potency means the concentration at half of the fitted maximal effect. On activity change, negative = cytotoxicity: top concentration of the series differs between compounds. The gist of the method: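 HEK293 cells seeded with NanoLuc/prosubstrate reagent, rested 5 h at 37 C, then dosed and kept at 37 C up to 40 h. Nonlytic real-time luminescence from viable cells read at 0, 8, 16, 24, 32 and 40 h.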
Experiment [6] in a line: qHTS RealTime-Glo MT Cell Viability Assay in HEK293 cells - 8 hour (AID 1224887). Further: nearly all actives have a fitted effect of over 50% in size. Further: potency means the concentration at half of the fitted maximal effect. On activity change, negative = cytotoxicity: top concentration of the series differs between compounds. The gist of the method: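 Kinetic, non-lysing viability readout. Seed HEK293 (600/well) with reagent, incubate 5 h at 37 C/5% CO2, pin 23 nL compound in DMSO, incubate at 37 C, read luminescence at 0, 8, 16, 24, 32, 40 h.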
A short description of experiment [7]: A CellTox Green Cytotoxicity Assay to monitor cytotoxicity in HEK293 cells - 16 hour (AID 1224888). Further: nearly all actives have a fitted effect of over 35% in size. Further: potency means the concentration at half of the fitted maximal effect. The gist of the method: as §1
Experiment [8] in a line: qHTS RealTime-Glo MT Cell Viability Assay in HepG2 cells - 0 hour (AID 1224889). Further: nearly all actives have a fitted effect of over 50% in size. The gist of the method: as §3
Experiment [9] in a line: A CellTox Green Cytotoxicity Assay to monitor cytotoxicity in HepG2 cells - 8 hour (AID 1224890). Further: nearly all actives have a fitted effect of over 45% in size. Further: potency means the concentration at half of the fitted maximal effect. An outline of the steps:
as §2

Experiment [10] in a line: A CellTox Green Cytotoxicity Assay to monitor cytotoxicity in HepG2 cells - 0 hour (AID 1224882). Further: nearly all actives have a fitted effect of over 35% in size. An outline of the steps: as §2

Values joined by “and” are separate entries in the source; they are usually repeats but may differ in a detail not shown here. Identical values can stand only once. Unmarked numbers belong to inactive results. Records with an inconclusive call do not appear. Active and inactive are the calls of the source. The call rests on the fitted dose curve; in most records, active means well fitted curve in the direction sought with a large enough effect in the repeat runs; inconclusive means weak or mixed curves; inactive means no such curve, though single readings can be large; an effect the other way counts as inactive or inconclusive.
On the % scale 0 is the no-effect control and ±100 the full control effect.

Consider `C[N+](C)(C)CCOC(N)=O`, for which the Potency result in experiment [1], in experiment [2], in [3], in experiment [4], in experiment [5] and in [6] was “inactive” throughout. For the same compound, the Potency entry in experiment [7] and in experiment [8] was “inactive” throughout.
As to `CC1CN(c2cc3c(cc2F)c(=O)c(C(=O)O)cn3-c2ccc(F)cc2F)CCN1` (stereo not drawn), the cytotoxicity increase in experiment [1] is -2.92% [at 6.97 µM]; in experiment [2], 0.181% [at 6.97 µM]; in experiment [3] it was 1.21% [at 6.97 µM]; in experiment [9] it was -0.506% [at 6.97 µM]. For the same compound, the activity change, negative = cytotoxic in experiment [4] was 2.01% [at 6.97 µM]. Further, the activity change, negative = cytotoxicity in [5] was 6.23% [at 6.97 µM]; in experiment [6] it was 7.56% [at 6.97 µM]; in experiment [8], -3.32% [at 6.97 µM]. Moreover, in [7], the activity change was -0.883% [at 6.97 µM, hits give high values].
Take `CCc1cccc(N(C)C(N)=Nc2cccc3ccccc23)c1`: the Potency result in experiment [1], in [10], in experiment [3], in experiment [4], in [5] and in [6] was “inactive” in each case. The Potency entry in [7] and in experiment [8] was “inactive” throughout.
Turning to `CO/N=C1\CN(c2nc3c(cc2F)c(=O)c(C(=O)O)cn3C2CC2)CC1CN` (stereo not drawn), the Potency result in experiment [1], in [2], in [3], in experiment [4], in experiment [5] and in experiment [6] was “inactive” in each case. The Potency result in experiment [7] is “inactive”.
With `CCCCN(CCCC)CCCOC(=O)c1ccc(N)cc1`, the Potency result in experiment [1], in experiment [2], in experiment [3], in experiment [4], in experiment [5] and in experiment [6] was “inactive” each time. In addition, the Potency result in experiment [7], in [8] and in [9] was “inactive” in each case.
In the case of `N#C/C(=C1/SC[C@@H](c2ccc(Cl)cc2Cl)S1)n1ccnc1`, the Potency entry in experiment [1], in [10], in experiment [2], in [3], in [5] and in experiment [7] was “inactive” in each case. Also, the Potency entry in [8] and in [9] was “inactive” in each case.
As to `CCC(C)(C)C1CCC(O)CC1` (stereo not drawn), the Potency result in experiment [1], in experiment [10], in [3], in experiment [4], in experiment [5] and in experiment [6] was “inactive” in each case. The Potency result in [7], in [8] and in experiment [9] was “inactive” in each case.
As for `NC(=O)N(O)[C@@H]1COc2cc(OCc3ccccc3)ccc21`, the Potency entry in experiment [1], in experiment [10], in [3], in [4], in experiment [5] and in experiment [6] was “inactive” throughout. Also, the Potency entry in experiment [7] is “inactive”.
Consider `CCN(CC)CCNC(=O)c1ccc(NC(C)=O)cc1`, for which the Potency result in experiment [1], in [2], in experiment [3], in [4], in [5] and in experiment [6] was “inactive” throughout. Moreover, the Potency entry in experiment [7], in experiment [8] and in experiment [9] was “inactive” each time.
With `CCc1c2c(nc3ccc(OC(=O)N4CCC(N5CCCCC5)CC4)cc13)-c1cc3c(c(=O)n1C2)COC(=O)[C@]3(O)CC`, the Potency entry in experiment [1], in experiment [10], in [3], in experiment [4], in [6] and in [7] was “inactive” in each case. Moreover, the Potency entry in experiment [8] and in [9] was “inactive” in each case. For the same compound, the Potency in experiment [5] was 2.68 µM (active).
Turning to `CC1=CC(=O)CC(C)(C)C1(O)/C=C/C(C)=C\C(=O)O` (stereo not drawn), the Potency entry in experiment [1], in experiment [2], in [3], in experiment [4], in experiment [5] and in experiment [6] was “inactive” throughout. For the same compound, the Potency result in experiment [7], in experiment [8] and in [9] was “inactive” each time.
As for `NC(=O)Cn1c(=O)cc(CCN2CCN(c3nccc4sccc34)CC2)c2ccc(F)cc21`, the Potency entry in experiment [1], in [10], in experiment [2], in [3], in [7] and in experiment [9] was “inactive” each time. Moreover, in [5], the Potency was 49 µM (active).
As for `CC1C2CC(CC2C2CCCC(O)C2)C1(C)C` (stereo not drawn), the Potency in experiment [1] is 49 µM (active); in [2] it was 43.6 µM (active); in experiment [3], 43.6 µM (active); in experiment [7], 49 µM (active); in experiment [9] it was 43.6 µM (active). Also, the Potency entry in experiment [4], in experiment [5], in experiment [6] and in experiment [8] was “inactive” in each case.
For `COCc1c(C(C)C)nc(C(C)C)c(/C=C/[C@@H](O)C[C@@H](O)CC(=O)O)c1-c1ccc(F)cc1`, the Potency entry in experiment [1], in [10], in experiment [3], in [7] and in experiment [9] was “inactive” in each case. In addition, the Potency in [2] is 338 nM (active) and 4.84 µM (active).
As for `C[Si]1(C)O[Si](C)(C)O[Si](C)(C)O1`, the Potency entry in experiment [1], in [2], in experiment [3], in [4], in [5] and in experiment [6] was “inactive” throughout. Also, the Potency entry in experiment [7], in experiment [8] and in experiment [9] was “inactive” throughout.
As to `Cc1occc1C(=O)Nc1ccc(C(=O)N2CCC(F)(F)/C(=C\C(=O)N3CCC(N4CCCCC4)CC3)c3ccccc32)cc1`, the Potency result in experiment [1], in experiment [10], in experiment [3], in experiment [4], in experiment [7] and in [9] was “inactive” each time. In addition, in experiment [5], the Potency is 5.43 µM (active).
On to `CCc1nn(CCCN2CCN(c3cccc(Cl)c3)CC2)c(=O)n1CCOc1ccccc1`, for which the Potency entry in experiment [1], in experiment [10], in experiment [2], in [3], in [7] and in [9] was “inactive” throughout. For the same compound, the Potency in [5] was 8.49 µM (active); in [6], 10.7 µM (active).
Take `C/C(=N/NC(=O)c1ccncc1)C(=O)O`: the Potency entry in [1], in [2], in experiment [3], in experiment [4], in experiment [5] and in experiment [6] was “inactive” each time. Moreover, the Potency entry in [7], in experiment [8] and in [9] was “inactive” throughout.
Turning to `CO[Si](C)(OC)OC`, the Potency entry in experiment [1], in [10], in [3], in [4], in [5] and in [6] was “inactive” in each case. Moreover, the Potency result in experiment [7] and in experiment [9] was “inactive” each time.
For `COc1cc2c(cc1OC)-c1cc(=Nc3c(C)cc(C)cc3C)n(C)c(=O)n1CC2`, the Potency entry in experiment [1], in experiment [3], in [4], in [5], in experiment [6] and in experiment [7] was “inactive” in each case. Moreover, the Potency result in experiment [8] and in experiment [9] was “inactive” throughout.
